# Results taken from PubChem BioAssay (Tox21).
# Inconclusive results are not listed. A number with no mark means an inactive call. Active and inactive are the calls of the source. Calls come from the whole dose curve; as a rule, active = well fitted cell-killing curve with a large enough effect in the repeat runs; inconclusive = weak or mixed curves, or effect the other way; inactive = flat fitted curve, though single readings scatter.
# Assay: qHTS assay to identify small molecule antagonists of the estrogen receptor alpha (ER-alpha) signaling pathway using the BG1 cell line in the presence of 0.1 nM 17-beta-estradiol - cell viability counter screen (AID 1259241); note: nearly all actives have a fitted effect of over 40% in size
# Settings: VM7Luc4E2 (BG1) viability, CellTiter-Fluor protease, 22 h, 0.1 nM estradiol agonist added; series mostly up to 92.4 µM; activity change, negative = cytotoxicity: at the top concentration
# Text: National Center for Advancing Translational Sciences [NCATS]
# NIH Chemical Genomics Center [NCGC]
# U.S. Environmental Protection Agency [EPA]
# National Institutes of Environmental Health Sciences [NIEHS]
# National Toxicology Program [NTP]
# U.S. Food and Drug Administration [FDA]
# Estrogen receptor (ER), a member of the nuclear hormone receptor plays an important role in development, metabolic homeostasis and reproduction. Two subtypes of ER, ER-alpha and ER-beta, have similar expression patterns with some uniqueness in both types. Endocrine disrupting chemicals (EDCs) and their interactions with steroid hormone receptors like ER causes disruption of normal endocrine function. Therefore, it is important to understand the effect of environmental chemicals in ER signaling pathway. For identifying ER antagonists, VM7Luc4E2 cell line was used to screen against Tox21 compound libraries.
# VM7Luc4E2 cell line (provided by Denison MS, University of California) endogenously express full-length ER-alpha and is stably transfected with a plasmid containing four estrogen responsive elements (ERE) upstream of a luciferase reporter gene. The current screening for identification of ER-alpha inhibitors against Tox21 compound libraries used lower concentration (0.1 nM) of 17beta-Estradiol as a stimulator. The cytotoxicity of the Tox21 compound libraries against VM7Luc4E2 cell line was tested by measuring live-cell protease activity using CellTiter-Fluor assay in the same wells.
# Tox21 Assay Protocol Summary:
# VM7Luc4E2 cells were cultured in phenol red free assay medium containing 10% charcoal stripped FBS for 5 days prior to the assay. The cells were dispensed at 4,000 cells/well in 4 uL of assay medium into white wall/solid-bottom 1536-well plates (Corning Life Sciences, Corning, NY) using a Multidrop Combi (ThermoFisher Scientific, Waltham, MA) dispenser. After the assay plates were incubated at 37C and 5% CO2 for 24 hr, 23 nL of compounds dissolved in DMSO, positive controls or DMSO only was transferred to the assay plates by a Pintool station (Kalypsys, San Diego, CA). The transfer of compounds was followed by the addition of 1 uL of 0.1 nM (final concentration) agonist (17beta-Estradiol)/assay medium using a Flying Reagent Dispenser (FRD, Aurora Discovery, San Diego, CA). The plates were incubated at 37C and 5% CO2 for 22 hr. For cytotoxicity assay, 1 uL of CellTiter-Fluor reagent (Promega Corporation, Madison, WI) was added to each well using the FRD and after 30 min incubation at 37C and 5% CO2, The fluorescence intensity was measured using ViewLux plate reader (PerkinElmer, Shelton, CT).
# % is set by controls: 0 for no effect and ±100 for the full control effect; potency is the fitted concentration of half-maximal effect.
Structure (SMILES),"activity change, negative = cytotoxicity",Potency
CO/N=C(/C(=O)OC)c1ccccc1COc1ccccc1C,-0.438%,–
COCC(C)N(C(=O)CCl)c1c(C)csc1C (stereo not given),-10.5%,–
O=C(CBr)c1ccccc1,3.92%,–
CCBr,14.8%,–
CC[C@H]1C[C@H]2[C@@H]3CCC4=CC(=O)CC[C@@H]4[C@H]3CC[C@]2(C)[C@H]1O,0.415% [at 42.5 µM],–
O=C(NCc1cccnc1)Nc1ccc([N+](=O)[O-])cc1,2.31%,–
CC(C)(C)c1cc([N+](=O)[O-])cc([N+](=O)[O-])c1O,–,13.6 µM (active)
O=C(CBr)OCc1ccccc1,-4.02%,–
NC(=O)C(Cl)(Cl)Cl,10.4%,–
O=C1C(=O)c2cccc3cccc1c23,-2.03%,–
Brc1ccccc1,10.7%,–
S=C=NCc1ccccc1,8.71%,–
Cc1cc(=O)[nH]o1,6.62%,–
CCOS(C)(=O)=O,0%,–
Cc1ccc(-c2c(Cl)nc(C#N)n2S(=O)(=O)N(C)C)cc1,-17.7%,–
Clc1ccc(C(OCCN2CCCCC2)c2ccccc2)cc1 (stereo not given),-24.9% [at 42.5 µM],–
O=S(=O)(O)C(F)(F)C(F)(F)C(F)(F)C(F)(F)F,-2.81%,–
CC(O)(CS(=O)(=O)c1ccc(F)cc1)C(=O)Nc1ccc(C#N)c(C(F)(F)F)c1 (stereo not given),3.31% [at 42.5 µM],–
CNC(C)Cc1ccccc1OC (stereo not given),-10.5% [at 42.5 µM],–
C=CCN1CC[C@]23c4c5ccc(O)c4O[C@H]2C(=O)CC[C@@]3(O)[C@H]1C5,0.405% [at 42.5 µM],–

Structure (SMILES),"activity change, negative = cytotoxicity",Potency
O=[N+]([O-])C(Br)(CO)CO,-3.19%,–
Clc1cc(C(Cl)(Cl)Cl)cnc1Cl,1.01%,–
CC(=O)c1cc2c(cc1C)C(C)(C)C(C)CC2(C)C (stereo not given),-0.458%,–
COC(=O)C(C)N(C(=O)Cc1ccccc1)c1c(C)cccc1C (stereo not given),4.75%,–
O=Cc1ccc(Cl)cc1Cl,-10.9%,–
C=CC(=O)OCC(C)O (stereo not given),-0.265%,–
C[C@@H]1CC[C@H]2[C@@H](C)C(=O)O[C@@H]3O[C@@]4(C)CC[C@@H]1[C@]32OO4,6.08% [at 42.5 µM],–
Cc1c(F)c(F)c(COC(=O)C2C(/C=C(\Cl)C(F)(F)F)C2(C)C)c(F)c1F (stereo not given),6.9%,–
CC(C)O.CC(C)O.OCCN(CCO)CCO.OCCN(CCO)CCO.[Ti],1.78%,–
O=C(NC(=O)c1c(F)cccc1F)Nc1ccc(OC(F)(F)C(F)OC(F)(F)F)c(Cl)c1 (stereo not given),3.18% [at 42.5 µM],–
C(=NC1CCCCC1)=NC1CCCCC1,–,inactive
ClCCCCBr,6.64%,–
CN1C(=O)NC(=O)C(C)(C2=CCCCC2)C1=O (stereo not given),6.8% [at 42.5 µM],–
Clc1cccc(SC2CCNCC2)n1,-9.04% [at 42.5 µM],–
CC1Sc2c(C(=O)O)c(=O)c3cc(F)c(N4CCNCC4)cc3n21 (stereo not given),0% [at 42.5 µM],–
CCN(C)N=O,10.9%,–
OCCCBr,2.01%,–
c1ccc(C2CC2)c(OCC2=NCCN2)c1,-2.62% [at 42.5 µM],–
C=C(C#N)CCC#N,3.3%,–
Sc1ccccc1Cl,4.59% [at 42.5 µM],–
